Compounds with a hit are over-represented: about 3.4% of the library has one in this group of screens.
HSF1 inhib: HSF1 inhibition; hit rate 0.77% among 300,000; NIH3T3-HGL HSE-luciferase, MG132-induced, luminescence 8 h; hits give low values; activity change, negative = inhibition, % at 7.5 µM (by protocol); AID 2098;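 active = more than half of replicate wells show activity change below -50%, luminescence cut by over half; inconclusive = some wells, but at most half, below -50%; inactive = no replicate well below -50%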;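 note: luciferase reports HSF-1 transcriptional activity via heat shock element; 0% = median of DMSO wells and -100% = zero luminescence signal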
HSF1 activator: increases HSF-1 driven luciferase reporter signal | hit rate 1.7% among 300,000 | activation, % at 9 µM | NIH3T3-HGL HSF-1 luciferase reporter, MG132, 8 h; 100% = twice DMSO control signal;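 active = mean replicate activation of at least 50% with a set share of replicates each reaching 50%; inconclusive = only one of those two conditions met; inactive = mean below 50% and too few replicates reaching it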;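 note: 0% = median of the neutral control wells and 100% = twice that signal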
Vif inh: blocks HIV Vif function; HEK293T cells, Vif self-association by quenched fluorescence, imaging, 24 h; inhibition, % at 7.49 µM; hit rate 0.35% among 340,000; AID 602346; in the data active = inhibition above about 50%, passing the limit was not always enough; inconclusive = no clear call, values can overlap the other calls; inactive = below about 31%
esBAF inh: inhibitors of esBAF chromatin remodeling in mouse ES cells; AID 602393; Bmi1-luciferase knock-in reporter, 24 h; 100% = twice the neutral-well signal; reporter increase, % at 12.5 µM; hit rate 2% among 350,000; in the data active = activation above about 40%; inconclusive = no clear call, values can overlap the other calls;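 note: 0% = median of the plate's neutral control wells and 100% = double that signal; a rise in the Bmi1 reporter signal indicates esBAF inhibition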
Numbers without * were called inactive; i = inactive; ? = inconclusive; nt = not tested or not shown.

SMILES | HSF1 inhib | HSF1 activator | Vif inh | esBAF inh
C[C@@H]1CN([C@@H](C)CO)C(=O)c2cc(NC(=O)CCCN(C)C)ccc2O[C@H]1CN(C)Cc1ccncc1 | nt | nt | nt | -1
COc1ccc(C2=NN(C(=O)CN3CCCCC3)C(c3ccc(C)cc3)C2)cc1 (centres undefined) | 3 | 15 | 4 | -1
CC(C)C[C@H](NC(=O)OC(C)(C)C)C(=O)NCC1CCC(C(=O)N[C@@H](Cc2ccccc2)C(=O)O)CC1 (some centres undefined) | -6 | -27 | -14 | 1
CC1Oc2ccccc2C(=O)N(CC(=O)c2ccc3c(c2)OCCO3)C1=O (centres undefined) | 7 | -5 | -7 | 16
Cc1noc(C)c1NC(=O)Nc1cccc2c1O[C@H](CN(C)S(=O)(=O)c1ccc(Cl)cc1)[C@@H](C)CN([C@H](C)CO)C2=O | nt | nt | nt | -4
O=C(Nc1cccc(OC(=O)c2ccco2)c1)c1ccco1 | 14 | 15 | 2 | 7
Nc1ccc(NC(=O)c2cccs2)cc1 | -1 | 4 | -1 | nt
N=C(N)c1ccc(OCCCCCOc2ccc(C(=N)N)cc2)cc1 | 1 | 3 | 26 | -11
Cc1c(NC(=O)c2ccc(C(C)(C)C)cc2)cccc1[N+](=O)[O-] | 41 | 72* | -2 | nt
O=C(Nc1nc(-c2ccccc2)cs1)c1ccc(S(=O)(=O)N2CCc3ccccc32)cc1 | -5 | -17 | -44 | 6
O=C(N/N=C\c1cn[nH]c1-c1ccccc1)c1cccs1 | -74* | -80 | 5 | nt
CC(C)(C)C(=O)Nc1ccc(N=Nc2ccccc2)cc1 | -78* | -80 | -5 | -61
CC(C)CN1C(=O)C(=O)N(CC(=O)c2ccc3c(c2)OCO3)C1=O | 4 | 7 | 147* | 14
CCCc1cc(=O)oc2c(C)c(OCC(=O)NCCCn3ccnc3)ccc12 | 3 | 6 | -4 | -7
COc1ccc(CN(C)C[C@@H]2Oc3ccc(NC(=O)C4CCCCC4)cc3CC(=O)N([C@H](C)CO)C[C@@H]2C)cc1 | nt | nt | nt | 0
O=C(Nc1cccc(F)c1)Nc1ccc2c(c1)CCC2 | 21 | 44 | -4 | 64*
CCn1nc(C)cc1C(=O)Sc1ccc(Cl)cc1Cl | 28 | 52* | -6 | nt
Cc1ccc(C(=O)/C=C/Nc2cccc(O)c2)cc1 | 4 | -2 | -3 | -60
O=C(O)CC(C(=O)O)n1nc(-c2ccccc2)cc1-c1ccccc1 (centres undefined) | 15 | 20 | 8 | 58*
CCOc1cc(C2NC(=O)NC(C)=C2C(C)=O)cc(Cl)c1OCC(=O)O (centres undefined) | -11 | 8 | -9 | -3
CCN(CC)CCN(C(=O)c1ccc2ncsc2c1)c1nc2cc3c(cc2s1)OCO3 | -22 | -26 | 4 | 55*
COc1cc(OC)cc(C(=O)Nc2ccc3c(c2)OCCO3)c1 | 15 | 28 | -3 | 42*
O=C1C(=Cc2ccc(Br)o2)C(=O)c2ccccc21 | nt | nt | -9 | 64*
Cc1noc(C)c1NC(=O)Nc1cccc2c1O[C@@H](CN(C)C(=O)Nc1ccc(F)cc1)[C@@H](C)CN([C@@H](C)CO)C2=O | nt | nt | nt | 3
c1ccc(CSc2nnc(-c3ccco3)o2)cc1 | 12 | 16 | 0 | nt
SMILES | HSF1 inhib | HSF1 activator | Vif inh | esBAF inh
COC(=O)C[C@H]1C[C@@H]2c3cc(NS(=O)(=O)c4cccc(OC)c4)ccc3O[C@@H]2[C@H](CO)O1 | nt | nt | nt | -3
Cc1ccc2nc(N/C(=N/S(=O)(=O)c3ccc(F)cc3)c3ccccc3)sc2c1 | 13 | 10 | -6 | nt
COc1ccc(-c2cc(C(F)(F)F)nc(S(=O)(=O)CCCC(=O)Nc3cccc(O)c3)n2)cc1OC | 186 | 260* | -13 | nt
CCCNC(=O)Nc1ccc2c(c1)C(=O)N(C)[C@@H]1CC[C@@H](CC(=O)NC3CCC3)O[C@@H]1CO2 | nt | nt | nt | 0
CCCN(CCC)CCCNC(=O)CS(=O)Cc1nc(-c2ccc(OC)c(OC)c2)oc1C (centres undefined) | 23 | 55* | -1 | 3
COc1ccc(NC(=O)c2cc3ccccc3o2)cn1 | 5 | -9 | -4 | 68*
CCN(CC)CCN(C(=O)c1ccc(C(=O)c2ccccc2)cc1)c1nc2cc3c(cc2s1)OCO3 | -6 | -2 | -5 | 11
COc1ccc(S(=O)(=O)N(C)C[C@@H]2OCCCC[C@H](C)Oc3ccc(NC(=O)C4CCCCC4)cc3C(=O)N([C@@H](C)CO)C[C@@H]2C)cc1 | nt | nt | nt | 8
C[C@@H]1CCCCO[C@H](CN(C)C(=O)NC2CCCCC2)[C@H](C)CN([C@H](C)CO)C(=O)c2cc(NC(=O)Nc3ccc(C(F)(F)F)cc3)ccc2O1 | nt | nt | nt | 3
COc1ccc(S(=O)(=O)Nc2ccc3c(c2)C(=O)N([C@@H](C)CO)C[C@@H](C)[C@H](CN(C)S(=O)(=O)c2ccc(Cl)cc2)O3)cc1 | nt | nt | nt | -1
COc1ccc(Cc2nnc(SCC(=O)Nc3ccc(N4CCOCC4)cc3)o2)cc1 | 13 | 61* | -5 | -7
CCNC(=O)[C@@H]1[C@@H](CO)[C@@H]2Cn3c(ccc(-c4cncnc4)c3=O)[C@@H]2N1C(=O)NC1CCCC1 | nt | nt | nt | 1
C=CCn1c(O)c(N=Nc2ccccc2)c2ccccc21 | 2 | -16 | -11 | 5
CCc1cccc(NC(=O)COC(=O)/C=C/c2cccs2)c1 | -52* | -62 | 4 | 7
Brc1cccc2sc(N3CCN(c4ccccc4)CC3)nc12 | 14 | 30 | -3 | nt
COc1ccc(C(=O)CN2CCN(c3ccc(F)cc3)CC2)cc1OC | 3 | 14 | 7 | nt
Nc1nc(SCc2ccccc2)ns1 | 9 | 20 | nt | 50*
CCC(=O)N1CCc2nc(-c3ccccc3)sc2C1 | 7 | 19 | -2 | 46*
C[C@@H]1CCCCO[C@@H](CN(C)C)[C@H](C)CN([C@H](C)CO)C(=O)c2cc(NS(=O)(=O)c3ccccc3)ccc2O1 | nt | nt | nt | 3
O=C(O)c1ccc(N/N=C/c2c(F)cccc2Cl)cc1 | -46 | -52 | 8 | -53
CC1CCN(c2ccc(NC(=O)c3ccc(Br)o3)cc2)CC1 | 25 | 53* | -12 | 56*
CO[C@@H]1CN(C)C(=O)c2cc(NS(=O)(=O)CC(F)(F)F)ccc2OC[C@@H](C)N(Cc2nccs2)C[C@H]1C | nt | nt | nt | -1
Cc1cccc(C)c1OCc1cc(C(=O)N2CC3C[C@@H]4CC2C[C@H](C3)C4)no1 | 26 | 27 | -4 | 82*
CCC(c1nnnn1C(C)(C)C)N(Cc1ccco1)Cc1cc2cccc(C)c2[nH]c1=O (centres undefined) | 49 | 66* | -13 | 2
